Results filed as inconclusive are left out. A call without a number means that no potency is given here. The source made the active and inactive calls. The call rests on the fitted dose curve; in most records, active means well fitted inhibition curve with a large enough effect; inconclusive means small, poorly fitted or top-dose-only effect; inactive means flat fitted curve, though single readings scatter.

Chain of Calcium and integrin-binding protein 1 (Homo sapiens) (Q99828 whole entry, looked up): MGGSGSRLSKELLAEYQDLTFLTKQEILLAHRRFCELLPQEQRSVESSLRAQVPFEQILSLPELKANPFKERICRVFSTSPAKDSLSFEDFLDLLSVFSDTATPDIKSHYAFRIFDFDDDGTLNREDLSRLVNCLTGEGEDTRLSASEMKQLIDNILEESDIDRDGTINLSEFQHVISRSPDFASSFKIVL

The experiment deals with Calcium and integrin-binding protein 1 (Homo sapiens) (UniProt Q99828). In words: Primary qHTS for Identification of Calcium Integrin Binding Protein 1 (CIB1) Competitor (AID 1508620).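 Further: GST tagged CIB1 binding a fluorescein labelled alphaIIb integrin peptide tracer; top concentration of the series differs between compounds.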 The following applies: CIB1-GST / FITC-alphaIIb peptide fluorescence polarization; series mostly up to 114 µM. In a few lines:
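CIB1-GST (1 uM final) and compound incubated 15 min at room temperature before adding FITC-alphaIIb peptide tracer (100 nM final). Competition for binding read by fluorescence polarization (ex 480, em 540) after another 15 min at room temperature.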
As for `COc1cc(-c2ccc3ncnc(NCc4ccc(C)o4)c3c2)cc(OC)c1OC`, the Potency result was “inactive”. Then `Cc1ccc(OCCn2c(CCN(C)C(=O)C3CCCCC3)nc3ccccc32)cc1`, with “inactive”.

`N#Cc1no[n+]([O-])c1-c1ccccc1`: the Potency result was “inactive”. Regarding `COc1cccc(C2=Nn3c(nnc3-c3cccc(OC)c3)SC2)c1`, the Potency result is “inactive”. For `COc1cccc(CNc2ccc([S+](=O)([O-])Nc3cc4ccccc4s3)cc2)c1O`, the Potency entry was “inactive”.

As for `Cc1ccc(NC(=O)CSc2nnc(-c3cccc([S+](=O)([O-])N4CCCC4)c3)n2-c2ccccc2)cc1`, the Potency result was “inactive”.

In the case of `Cc1cc(C)n2ncc(C(=O)Nc3cc(Cl)cc(Cl)c3)c2n1`, the Potency entry was “inactive”. `CN1C(=O)CCc2cc(S(=O)(=O)Nc3ccc(Cl)c(Cl)c3)ccc21`: the Potency entry is “inactive”. As for `O=C(Nc1ccc2ccccc2c1)Nc1nnc(-c2ccccc2Cl)s1`, the entry is “inactive”; as for `O=S(=O)(c1ccc2c(c1)OCCO2)N1CCN(S(=O)(=O)c2ccc(F)c(F)c2F)CC1`, “inactive”; as for `O=C1c2ccccc2C(=O)N1c1cccc(O)c1`, “inactive”. Then `O=C1CCCC2=C1[C@@]1(CCC(c3ccccc3)C1)N=C(Nc1nc3ccccc3o1)N2` (stereo not given in full), with “inactive”; and `O=S1(=O)N=C(Sc2cc(C(F)(F)F)cc(C(F)(F)F)c2)c2ccccc21`, with “inactive”. Then `Cc1ccnc(NC(=S)NC2CCCN(c3cccc(C(F)(F)F)c3)C2)c1` (stereo not given), with “inactive”; and `O=C(NCCc1nc2ccccc2n1CCOc1cccc(Br)c1)C1CCCCC1`, with “inactive”; and `Cc1ccc(NC(=O)CN2C(=O)N/C(=C\c3cccn3-c3cccc(-c4nn[nH]n4)c3)C2=O)cc1`, with “inactive”. `FC(F)(F)c1ccccc1-c1nc(NCc2ccc(-c3ccccc3)cc2)c2ccccc2n1`: the Potency entry is “inactive”.

In the case of `O=C1Nc2c(Cl)cccc2/C1=C\c1cc(Cl)c(O)c(Cl)c1`, the Potency entry was “inactive”. In the case of `CS(=O)(=O)c1ccc(C(=O)OCC(=O)N2CCN(C3CCCCC3)CC2)cc1[N+](=O)[O-]`, the Potency result is “inactive”. Consider `O=C1CCc2cc(S(=O)(=O)Nc3cccc(F)c3)ccc2N1`, for which the Potency result was “inactive”.

For `Cc1ccsc1CN(C)c1ncnc2ccc(-c3ccoc3)cc12`, the Potency entry is “inactive”. Then `CC(=O)Nc1sc2c(c1-c1cccc(F)c1)CCNC2`, with “inactive”. `COc1ccc([S+](=O)([O-])Nc2ccc(-c3nc4ccccc4[nH]3)cc2)cc1OC`: the Potency result was “inactive”. As for `CCN(CC)c1cc2c(cc1S(=O)(=O)Nc1ccc(C)c(C)c1)CCC(=O)N2`, the entry is “inactive”; as for `COc1ccc(N2C[C@]34C=C[C@H](O3)C(C(=O)O)C4C2=O)cc1` (stereo not given in full), “inactive”. Then `C#CCOc1ccc(C(C)=O)cc1-c1nnc2n1N=C(c1ccc(OC)c(O[C@@H]3CCOC3)c1)CS2`, with “inactive”; and `O=C(NC1CCCc2c1cnn2-c1ccc(F)cc1F)c1ccccn1` (stereo not given), with “inactive”. As for `O=C(Nc1ccccn1)c1sc2ccc([N+](=O)[O-])cc2c1Cl`, the entry is “inactive”; as for `COc1cc(Nc2nc(-c3ccncc3)nc3ccccc23)ccc1NS(C)(=O)=O`, “inactive”; as for `Cc1nc(NCc2ccc(-c3cccnc3)cc2)c2ccccc2n1`, “inactive”. Turning to `O=C(CNC(=O)c1ccc(-c2ccccc2)cc1)OC(C(=O)Nc1cc(C(F)(F)F)ccc1Cl)c1ccccc1` (stereo not given), the Potency result was “inactive”. On to `O=S(=O)(NCCNS(=O)(=O)c1c(F)cccc1F)c1ccc2c(c1)OCCO2`, for which the Potency result was “inactive”.

Turning to `O=C1c2ccccc2C(=O)N1c1ccc(Cl)cc1`, the Potency entry is “inactive”. Take `COc1cccc(C2c3c(ncn(-c4cccc(Cl)c4)c3=N)Oc3ccc4ccccc4c32)c1` (stereo not given): the Potency result was “inactive”.

On to `c1cncc(CNc2ncnc3ccc(-c4ccc5c(c4)OCCO5)cc23)c1`, for which the Potency entry is “inactive”. As for `COc1ccc(C2c3c(ncn(CCN4CCOCC4)c3=N)Oc3ccc4ccccc4c32)cc1` (stereo not given), the entry is “inactive”; as for `Cc1cc(C)nc(NC(=S)N2CCN(c3nnc(C(F)(F)F)s3)CC2)c1`, “inactive”. As for `c1cc2c(cc1CNc1ccc(N3CCCCC3)cc1)OCO2`, the entry is “inactive”; as for `Nc1ccc(S(=O)(=O)N2CCN(S(=O)(=O)c3ccc4c(c3)OCCO4)CC2)cc1`, “inactive”; as for `CC(C)c1ccccc1-c1ncc(F)c(NCc2ccc(-c3ccn[nH]3)cc2)n1`, “inactive”.

For the origin of these results see PubChem BioAssay (NCATS).
